The other results are listed elsewhere or left out. Active and inactive are the calls of the source. Rule as the data show it, unless noted: active = inhibition above about 13%; inactive = the rest.

COUP transcription factor 2 (Homo sapiens), sequence (P24468 whole entry, looked up): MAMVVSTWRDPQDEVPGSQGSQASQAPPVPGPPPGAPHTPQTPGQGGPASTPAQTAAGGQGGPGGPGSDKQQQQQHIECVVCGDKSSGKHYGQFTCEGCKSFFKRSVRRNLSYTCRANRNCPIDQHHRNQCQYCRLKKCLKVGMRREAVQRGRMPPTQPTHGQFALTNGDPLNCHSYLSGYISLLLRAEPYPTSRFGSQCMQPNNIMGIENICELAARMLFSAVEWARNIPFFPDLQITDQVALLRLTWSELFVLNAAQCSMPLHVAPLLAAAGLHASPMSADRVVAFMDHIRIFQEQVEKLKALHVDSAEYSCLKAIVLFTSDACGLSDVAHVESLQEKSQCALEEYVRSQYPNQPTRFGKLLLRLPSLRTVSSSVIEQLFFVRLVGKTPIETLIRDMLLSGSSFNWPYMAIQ

Test system in the first test: not listed separately
In words: Gal4-VP16 luciferase reporter inhibitors, counter-screen for COUP-TFII antagonist project, cell-based, luminescence, HEK293 (AID 687007). The following applies: at 8.5 µM, hits give high values.
Take `CCN(CC)S(=O)(=O)c1ccc(N(C)Cc2ccc(C(F)(F)F)cc2)nc1`: the inhibition was -6.6% (inactive).

`OC[C@@H]1CN(Cc2ccc(-c3ccccc3)cc2)C[C@H](n2cnc3c(NC4CCCC4)ncnc32)O1`: the inhibition is 4.62% (inactive).

For `COc1ccccc1CNc1nc(Nc2ccccc2Cl)c2sccc2n1`, the inhibition was -3.83% (inactive).

On to `COc1cc(CC(=O)Nc2nc(-c3ccc(F)c(F)c3)cs2)cc(OC)c1OC`, for which the inhibition was -0.07% (inactive).

For the compound `CCOC(=O)N1CCN(C(=O)C2CCN(c3ncnc4c3sc3cccc(F)c34)CC2)CC1`, the inhibition is -7.67% (inactive).

The next test concerns the target COUP transcription factor 2 (Homo sapiens) (UniProt P24468). In words: NR2F2 transcriptional activity inhibitors, confirmation, cell-based, luciferase reporter, HEK293, triplicate (AID 687008;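 active = mean inhibition over three repeats above a set limit taken from the earlier primary screen, cut at about 38% in these data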;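 also: 100% = cells given the luciferase reporter alone without the COUP-TF2 vector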). The following applies: HEK293 NGFI-A luciferase reporter, luminescence; at 8.5 µM; hits give high values.
Regarding `CCN(CC)S(=O)(=O)c1ccc(N(C)Cc2ccc(C(F)(F)F)cc2)nc1`, the inhibition was 22.6% (inactive).

As to `OC[C@@H]1CN(Cc2ccc(-c3ccccc3)cc2)C[C@H](n2cnc3c(NC4CCCC4)ncnc32)O1`, the inhibition was 63.3% (active).

On to `COc1ccccc1CNc1nc(Nc2ccccc2Cl)c2sccc2n1`, for which the inhibition was 29.8% (inactive).

As for `COc1cc(CC(=O)Nc2nc(-c3ccc(F)c(F)c3)cs2)cc(OC)c1OC`, the inhibition is 44.8% (active).

Regarding `CCOC(=O)N1CCN(C(=O)C2CCN(c3ncnc4c3sc3cccc(F)c34)CC2)CC1`, the inhibition was 27.1% (inactive).

The values are drawn from PubChem BioAssay.
